Tb PFK inh = blocks T. brucei phosphofructokinase; O15648; T. brucei PFK, ADP-Glo luminescence; Potency, µM (titrated, usually from 57.5 µM), for inactives: at the top dose activity, negative = inhibition, actives largely listed as inhibitors; 0.17% of 330,000 active;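 note: 0% = uninhibited 1x PFK enzyme wells and -100% = no-enzyme wells; nearly all actives have a fitted effect of over 60% in size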
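In TEA buffer at pH 8.0 with 5 mM MgCl2, enzyme (1.25 nM) converted F6P (0.5 mM) and ATP (0.1 mM) for 45 min at room temperature. ADP product was read by luciferase luminescence.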
VDR inh = vitamin D3 receptor (human) inhibition | P11473 | VDR-SRC2-3 peptide fluorescence polarization, 2 h | Potency, µM, without a hit: max response, negative = inhibition, usual class: inhibitors | 0.93% of 400,000 active | AID 504847; note: % is set by controls: 0 for no effect and ±100 for the full control effect
Target sequence (P11473 whole entry, looked up): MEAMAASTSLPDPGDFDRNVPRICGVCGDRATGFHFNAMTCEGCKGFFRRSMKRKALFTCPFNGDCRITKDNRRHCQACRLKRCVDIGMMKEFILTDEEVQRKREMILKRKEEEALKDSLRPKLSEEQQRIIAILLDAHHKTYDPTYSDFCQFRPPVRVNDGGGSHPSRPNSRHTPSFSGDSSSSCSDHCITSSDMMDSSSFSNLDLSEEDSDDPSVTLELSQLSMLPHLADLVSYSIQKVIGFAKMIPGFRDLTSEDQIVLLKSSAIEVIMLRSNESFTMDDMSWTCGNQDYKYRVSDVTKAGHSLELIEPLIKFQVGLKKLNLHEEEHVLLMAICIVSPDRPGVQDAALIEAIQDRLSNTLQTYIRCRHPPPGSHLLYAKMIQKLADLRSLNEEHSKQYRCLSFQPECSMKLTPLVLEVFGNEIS
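The screen uses fluorescence polarization to detect compounds that interfere with recruitment of the SRC2-3 coactivator peptide to VDR; plates are read after 2 h at room temperature.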
BRCA1 expr act = BRCA1 expression activation | 1.1% of 380,000 active | Potency, µM (series often up to 46.1 µM), for inactives: at the top dose activation, usual class: activators | MCF7-BRCA1-FFLuc reporter, luminescence, 48 h; response scale: scaled: vehicle 0%, 10 µM genistein 100%; note: nearly all actives have a fitted effect of over 80% in size
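Using MCF7 cells harboring a BRCA1 firefly luciferase reporter, plated 2 h before compound pinning, the screen measured luminescence after 48 h incubation. Responses were normalized to DMSO and 10 microM genistein, then fitted for concentration-effect.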
PLK1 PBD inh = blocks phosphopeptide binding to human PLK1 polo-box domain; Plk1 PBD binding of FITC phosphopeptide, fluorescence polarization; AID 720504; 2.8% of 360,000 active; P53350; Potency, µM, without a hit: max response, negative = inhibition, actives largely listed as inhibitors; note: series mostly up to about 57 µM; % is set by controls: 0 for no effect and ±100 for the full control effect; nearly all actives have a fitted effect of over 65% in size
* = called active by the depositor; ? = inconclusive; / = no result given; ! = repeats disagree. Hits are enriched below; roughly 3.9% of the tested compounds scored in any of these assays. Calls come from the whole dose curve; as a rule, active = well fitted curve in the direction sought with a large enough effect; inconclusive = small, poorly fitted or top-dose-only effect, or another doubt; inactive = no such curve, though single readings can be large; an effect the other way counts as inactive or inconclusive. Potency is the fitted concentration of half-maximal effect.

SMILES	Tb PFK inh	VDR inh	BRCA1 expr act	PLK1 PBD inh
Cc1nn(-c2ccccc2)c2nc(-c3ccncc3)cc(C(=O)NCc3ccco3)c12	7%	-19%	-92%	30µM*
CSc1nc2sccc2c(=O)[nH]1	2%	-10%	8%	2%
COC(=O)CC1Oc2ccccc2N(Cc2ccc(C)cc2)C1=O (centres undefined)	-4%	2%	8%	27µM*
O=C(O)c1ccc(N/N=C/c2ccncc2)cc1	-16%	1%	80%	4%
Clc1ccc(NC2(c3nnnn3C3CCCCC3)CCCCC2)cc1	-5%	?	-38%	27µM*
Cc1ccc(CN(C(=O)COc2cc(C)c(Cl)c(C)c2)c2ccccn2)o1	/	13%	4%	/
Nc1ccc(C(=O)Nc2cccc(NC(=O)c3ccc(N)cc3)c2)cc1	0%	?	13%	27µM*
CC1(C)CC2CN(C(=O)Cc3ccccc3)C(C)(C2)C1 (centres undefined)	-4%	-10%	-21%	21µM*
COc1ccc(NC(=O)Nc2sc(NS(=O)(=O)c3ccccc3)nc2C)cc1	-3%	33%	-21%	?
C=CCNC(=S)Nc1ccc(N(C)C)cc1	0%	79µM*	97%	-24%
O=C(/C=C/c1cccc2ccccc12)N1CCOCC1	2%	-1%	10µM*	-4%
CCN(CC)CC(=O)Nc1ccc(C)cc1C(=O)c1ccccc1	-2%	-24%	-17%	-1%
CSc1ccccc1NC(=O)CN1CCCCC1C (centres undefined)	-1%	-4%	0%	21µM*
CCOC(=O)c1c(C)[nH]c(C(=O)/C(C#N)=C/c2ccc(OC(F)F)c(OC)c2)c1C	4%	?	1%	4.7µM*
Cc1cccc(Cn2c(SCCN3CCCCC3)nc3c2c(=O)[nH]c(=O)n3C)c1	3%	-10%	0%	-17%
Cc1cc(C)cc(OCCCn2c(CCNC(=O)C3CCCCC3)nc3ccccc32)c1	/	-7%	0%	/
COc1cc(C(c2c(C)[nH][nH]c2=O)c2c(C)[nH][nH]c2=O)ccc1OC(=O)c1cccc([N+](=O)[O-])c1	0%	?	2%	?
Cc1cc(C)c(NC(=S)N(CCN2CCCCC2)Cc2ccco2)c(C)c1	-6%	-11%	4%	21µM*
C=CCc1cccc2cc(C(=O)O)c(=O)oc12	3%	-1%	10%	-2%
COc1ccc(C(=O)Nc2cc3c4c(c2)CC(=O)N4CCC3)cc1	-1%	10%	-8%	1%
COc1cc(NC(=O)c2cc(S(=O)(=O)N3CCC(C)CC3)cn2C)cc(OC)c1OC	/	-5%	-11%	/
CCCNC(=O)Cn1nc(-c2ccc(F)cc2)c2cnc3ccc(F)cc3c21	/	-5%	/	/
CN(C)S(=O)(=O)c1cccc(NC(=S)Nc2cccc3cnccc23)c1	0%	?	-63%	17µM*
Cc1ccc(C2C(C(=O)c3cc4ccccc4o3)=C(O)C(=O)N2c2cc(C)on2)cc1 (centres undefined)	-2%	79µM*	0%	19µM*
O=C1CCC/C1=C/Nc1cccc(F)c1	-2%	?	-3%	19µM*
SMILES	Tb PFK inh	VDR inh	BRCA1 expr act	PLK1 PBD inh
O=C(/C=C/c1ccccc1O)c1ccc(Cl)cc1	-2%	35µM*	-53%	-26%
COCCc1ncc(CN2CCC(C(=O)Nc3cccc(-c4cscn4)c3)CC2)cn1	-1%	-28%	-32%	19µM*
c1ccc2sc(N3CN(CCN4CCOCC4)CN(c4nc5ccccc5s4)C3)nc2c1	-1%	?	?	?
Nc1ccc(C#Cc2ccc3c(=O)c4ccccc4oc3c2)cc1	-4%	-10%	10µM*	-20%
c1ccc(CN=C(NCc2ccccc2)NCc2ccccc2)cc1	/	6%	-91%	-11%
Cc1ccc(NC(=O)CCN2C(=O)c3cccc4cccc(c34)C2=O)cc1	-2%	13%	-28%	-11%
O=C(NCc1ccccc1)c1cc(-c2ccco2)on1	-15%	10%	11µM*	-6%
Cc1ccc(C(=O)Nc2ccc3c(c2)OCO3)o1	-18%	-5%	67%	12µM*
Cc1ccc(NC(=O)C2CCCC2)c(Br)c1	/	-8%	29%	-18%
Cc1ccccc1NC(=O)c1nc(S(=O)(=O)Cc2ccccc2F)ncc1Cl	/	/	0%	/
Cc1ccccc1Nc1oc(-c2ccccc2)nc1-c1ccccc1	/	-4%	/	/
COc1ccc(N(CC(=O)NCC(C)C)S(=O)(=O)c2ccccc2)cc1	-6%	?	0%	19µM*
O=C(Nc1ccc2c(c1)OCO2)c1ccc2sc([C@@H]3O[C@H](CO)[C@@H](O)[C@H]3O)nc2c1	/	/	3.2µM*	-12%
CC(C(=O)Nc1ccccc1)C(=O)Nc1ccccc1	3%	-7%	-6%	-4%
COC(=O)C(Cc1ccc(OC(=O)c2ccc(Cl)cc2)cc1)N1Cc2ccccc2C1=O (centres undefined)	2%	8%	13µM*	1%
Cc1ccc(NC(=O)CSc2nc3c(c(=O)[nH]2)CN(Cc2ccccc2)CC3)cc1Cl	/	9%	/	/
CC1(c2nnnn2Cc2ccccc2)CCC(=O)N1CCc1ccc(O)cc1 (centres undefined)	/	/	-7%	-4%
O=C(/C=C/c1ccc(OCCCF)cc1)N1CCOCC1	0%	0%	10µM*	4%
CSc1cccc(NC(=O)c2cccc(N3CCCS3(=O)=O)c2)c1	/	5%	/	/
O=C(Nc1ccccc1C(F)(F)F)C1CCN(S(=O)(=O)Cc2ccccc2)CC1	/	10%	/	/
CC(=O)c1cccc(NC(=S)NC(=O)c2ccc(Br)cc2)c1	5%	-10%	?	-5%
Cc1cnc(NC(=O)Nc2ccc(OCc3ccccc3)cc2)c(Br)c1	-2%	-22%	28%	30µM*
Oc1c(CN2CCc3ccccc3C2)cc(Cl)c2cccnc12	-5%	-29%	-77%	30µM*
CC1ON=C(c2cccc3ccccc23)N(C)C1=O (centres undefined)	/	/	6%	7%
CC(C)C[C@@H](CC(=O)N[C@H](CC(=O)N[C@@H]1CCCC[C@H]1C(=O)N[C@H](CC(=O)N[C@@H](CCC(=O)O)CC(=O)O)Cc1c[nH]c2ccccc12)C(C)C)NC(=O)[C@@H]1CNCC[C@H]1N	/	4%	/	/
SMILES	Tb PFK inh	VDR inh	BRCA1 expr act	PLK1 PBD inh
C=C1CCN(C(CC(C)C)C(=O)Nc2nc3ccc(Cl)cc3s2)S(=O)(=O)c2ccccc21 (centres undefined)	/	-4%	/	/
C=CCc1cccc2cc(C(=O)Nc3ccccc3C(=O)O)c(=O)oc12	5%	3%	-8%	12µM*
Cn1nc(C(=O)N2CCN(c3ccc(Cl)cc3)CC2)c2c1-c1ccccc1S(=O)(=O)C2	-1%	-4%	-26%	-4%
CC(/C=C1\N=C(SCc2ccccc2Cl)SC1=O)=C\c1ccccc1	1%	-10%	5%	27µM*
CN(CC(=O)Nc1ccc2c(c1)CCC2)CC(=O)Nc1ccccc1Br	1%	?	-8%	6.7µM*
CCCCOc1ccc(C2(C)NC(=O)NC2=O)cc1 (centres undefined)	-1%	25µM*	9%	7.5µM*
COc1ccc(OC)c(-c2csc(NC(=O)COC(=O)C3CCC3)n2)c1	-2%	-6%	15%	-5%
COc1ccc(-c2nc(-c3ccccc3)oc2Nc2ccccc2C)cc1	/	-1%	/	/
Cc1cccc(C(=O)N2[C@@H](C(C)C)COc3cc(Br)ccc3S2(=O)=O)c1	/	?	4%	21µM*
O=C(O)c1cccc(N2C(=O)c3cc([N+](=O)[O-])cc4cc([N+](=O)[O-])cc(c34)C2=O)c1	-12%	56µM*	-39%	8.4µM*
